High-throughput results (PubChem)
Only a selection was taken, and hits are over-represented in it overall.
Shiga toxin inh = A qHTS for Small Molecule Inhibitors of Shiga Toxin; Vero cells, Shiga toxin protein synthesis inhibition reporter; AID 2315, 2010; inhibition, % at 38.7 µM; actives 9.2% (n = 290,000); in the data active = inhibition mostly above about 28%, no sharp cut-off; inactive = mostly below about 43%
FBPA Giardia inh = qHTS Assay for Inhibitors of Fructose-1,6-bisphosphate Aldolase from Giardia Lamblia; actives 0.71% (n = 290,000); Potency, µM (titrated, usually from 59.6 µM), usual class: inhibitors; purified Giardia FBPA; A8B2U2; also: nearly all actives have a fitted effect of over 55% in size
Target sequence (A8B2U2 whole entry, looked up): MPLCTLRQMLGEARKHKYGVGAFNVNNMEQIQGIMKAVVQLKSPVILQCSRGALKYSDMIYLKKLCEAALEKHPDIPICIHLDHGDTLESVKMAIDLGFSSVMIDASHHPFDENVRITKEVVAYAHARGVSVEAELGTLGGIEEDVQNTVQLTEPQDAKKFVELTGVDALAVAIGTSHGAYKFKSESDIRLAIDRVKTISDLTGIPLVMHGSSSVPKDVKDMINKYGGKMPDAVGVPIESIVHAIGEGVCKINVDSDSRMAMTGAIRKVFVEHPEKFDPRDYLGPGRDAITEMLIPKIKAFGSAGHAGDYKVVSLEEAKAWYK
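40 nM FBPA preincubated 10 min at RT with compound (up to 57.5 uM final), then substrate plus GAPDH/TPI/NAD/arsenate coupling and diaphorase/resazurin added. Fluorescence read after 20 min at RT, 525/598 nm.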
Cycloheximide cs = Cycloheximide Counterscreen for Small Molecule Inhibitors of Shiga Toxin | cell reporter, cycloheximide protein synthesis inhibition counterscreen | max response, % | actives 12% (n = 300,000); in the data active = max response mostly above about 13%, no sharp cut-off; inactive = mostly below about 14%; also: read at 38.3 µM for the half of the compounds with a filed dose
LmPK inh = qHTS Assay for Inhibitors of Leishmania Mexicana Pyruvate Kinase (LmPK); Q27686; purified LmPK, Kinase-Glo ATP luminescence, 1 h; Potency, µM (titrated, usually from 57.5 µM), actives largely listed as inhibitors; actives 0.37% (n = 290,000)
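qHTS format; LmPK 0.1 nM; substrates PEP 0.5 mM and ADP 0.1 mM. One-hour room-temperature incubation, then coupled luciferase luminescence; 0.5 nM enzyme wells mark activation.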
TbPYK inhibitor = qHTS of Trypanosoma Brucei Inhibitors. AID 624173, 2012. TbPYK enzyme, Kinase-Glo Plus ATP luminescence, 45 min. Potency, µM (highest dose often 76.8 µM), actives largely listed as inhibitors. pyruvate kinase (Trypanosoma brucei), Q57TT1. actives 0.12% (n = 410,000); also: nearly all actives have a fitted effect of over 50% in size
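Screened from lowest to highest concentration, compounds were pinned into TbPYK/substrate mixtures, and ADP (130 uM final) was added. Plates sat at room temperature for 45 min prior to Kinase-Glo Plus detection by luminescence.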
Sm TGR block = qHTS Assay for the Inhibitors of Schistosoma Mansoni Peroxiredoxins | actives 3% (n = 360,000) | AID 485364, 2010 | Schistosoma mansoni thioredoxin glutathione reductase (TGR), Q962Y6 | Potency, µM (titrated, usually from 114 µM), usual class: inhibitors | purified TGR, DTNB reduction, TNB absorbance 405 nm; also: nearly all actives have a fitted effect of over 60% in size
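TGR 20 nM + NADPH 100 uM (dispensed conc.), cpd preinc 15 min RT; start with NADPH (500 uM addition) then DTNB (15 mM addition). Kinetic TNB absorbance, 405 nm filter. Four-parameter Hill fit across titration.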
Numbers stand for hits; n = inactive; u = inconclusive; x = no result given. Unless noted, calls follow the shape of the dose curve; as a rule, active = well fitted curve in the direction sought with a large enough effect; inconclusive = small, poorly fitted or top-dose-only effect, or another doubt; inactive = no such curve, though single readings can be large; an effect the other way counts as inactive or inconclusive.

SMILES | Shiga toxin inh | FBPA Giardia inh | Cycloheximide cs | LmPK inh | TbPYK inhibitor | Sm TGR block
Cc1c(C(=O)NCc2ccccn2)oc2ccccc12 | 39 | n | 32 | n | n | n
O=C(Nc1cccc(Cl)c1)c1c(O)c2c(n(Cc3ccco3)c1=O)CCCC2 | n | n | 31.4 | n | n | n
Cc1cn(CCC(=O)Nc2ccc(N3CCOCC3)cc2)c2ccccc12 | 61 | n | 66 | n | n | n
O=C1N=C(N2CCN(c3ccccc3)CC2)SC1Cc1ccccc1 (stereo not given) | n | n | 13.8 | n | n | n
O=C(O)Cn1cc(/C=N/Nc2ccc([N+](=O)[O-])cn2)c2ccccc21 | 35 | n | 28 | n | n | n
Cc1cc(Cl)ccc1-n1c(CCC(=O)O)ccc1-c1cccs1 | x | x | x | x | n | 28.2µM
C[C@H](NC(=O)c1nc[nH]c1C(=O)NCCCCCNC(=O)OC(C)(C)C)C(=O)OC(C)(C)C | 56.9 | n | 30.8 | n | n | n
CN1CCCC(OC(=O)c2ccc(Cl)cc2)C1 (stereo not given) | n | n | n | n | n | n
CC(C)OCCCNc1nc2c(cnn2C)c(=O)[nH]1 | x | x | x | x | n | x
COCCNC(=O)C1(C)CCCN(Cc2c(C)nn(-c3ccccc3)c2C)C1 (stereo not given) | x | x | x | x | n | x
Cc1cccc(C(=O)Oc2ccccc2/C=N/Nc2ccc([N+](=O)[O-])cc2)c1 | n | n | n | n | n | n
O=C1CC(N2CCN(c3ccc(Cl)cc3)CC2)C(=O)N1c1ccccc1 (stereo not given) | n | n | n | n | n | u
CCCCCCCCC(=O)N/N=C/c1ccccn1 | n | n | n | n | n | n
Cn1cc(-c2nc3cnc(Oc4cccc(Cl)c4)nc3n(CCC#N)c2=O)c2ccccc21 | x | n | x | x | n | x
CCOC(=O)c1cnc(-c2ccccc2)nc1N1CCOCC1 | n | n | n | n | n | n
CCOc1cc(/C=N/Nc2ccc(C(=O)O)cc2)ccc1OC(=O)c1ccccc1C | n | n | 42 | n | n | n
CCc1nc2ccc(C(=O)Nc3ccc(OC)c(OC)c3)cn2c1N(C)C(=O)Cc1ccccc1 | x | x | x | x | n | x
COc1ccc(Cc2nnc(SCC(=O)Nc3ccccc3C#N)o2)cc1 | n | x | n | n | n | n
CN(C(=O)c1ccncc1)c1nnc(-c2ccccn2)s1 | n | n | 34.7 | n | n | n
COC(=O)c1ccc(C(NC(=O)OCc2ccccc2)/C(C)=C/[C@@H](C)C(=O)N(C)Cc2cccnc2)cc1 (stereo not given in full) | x | n | x | x | x | x
COc1cccc(NC(=O)C2CCN(Cc3cnn(-c4ccccc4)c3-n3cccc3)CC2)c1 | n | n | 51 | n | n | n
COc1cc(CNCc2cc(OC)ccc2OC)cc(OC)c1 | x | u | n | n | n | n
CCN(C(=O)Cn1ncc2c1-c1cc(C)ccc1OC2)c1cc(Cl)ccc1OC | x | x | x | x | n | n
CC(=O)c1ccc(NC(=O)COc2ccccc2-c2nc(C)no2)cc1 | x | x | x | x | n | n
CCC(Oc1ccccc1)C(=O)N(C)CC(=O)N(CC(C)C)c1c(N)n(CC(C)C)c(=O)[nH]c1=O (stereo not given) | x | x | x | x | n | n
SMILES | Shiga toxin inh | FBPA Giardia inh | Cycloheximide cs | LmPK inh | TbPYK inhibitor | Sm TGR block
O=C(Nc1ccc(OCc2ccccc2)cc1)c1cccnc1 | 41 | n | 20 | n | n | n
Cc1ccc(NC(=O)C(CC(C)C)N2Cc3ccccc3C2=O)cc1F (stereo not given) | x | x | x | x | n | n
COc1ccc(-n2nc([N+](=O)[O-])c(=NCc3ccco3)n2O)cc1 | 80.5 | n | 29.7 | n | n | u
COc1ccc(NC(=O)C(=O)c2cn(CC(=O)N3CCCC3)c3ccccc23)cc1OC | n | x | n | n | n | n
CC(=O)N1CCc2cc(C(=O)CN3CCN(c4ccccc4F)CC3)ccc21 | 59.1 | n | 21.1 | n | n | u
CCc1cc2c3c(c1)C1(C(=O)N3C(C)(C)CC2C)C(C#N)=C(N)N2C(=C1C#N)Nc1ccccc12 (stereo not given) | n | n | n | n | n | n
C(=N\N=C\c1cccnc1)/c1cccnc1 | 26 | n | 40 | n | n | n
Nc1cc(-c2ccc(Br)cc2)nc2cc(-c3ccccc3)nn12 | 93 | n | n | n | n | n
CN(C)/C=C/C(=O)c1ccc(-n2cccc2)cc1 | 75 | n | 30 | n | n | n
O=C(COc1ccccc1F)Nc1ccc2nc(SCc3ccccc3)sc2c1 | x | x | x | x | n | n
COC(=O)c1ccc(CNC(=O)c2ccc3c(c2)OCCO3)cc1 | n | n | 18.6 | n | n | n
O=C(COc1ccc(F)cc1F)Nc1cccnc1 | n | x | n | n | n | n
Cc1ccc(C(=O)OCC(=O)c2cc(C)n(CC3CCCO3)c2C)cc1 (stereo not given) | 107 | n | 40 | n | n | x
CCOc1ccc(/C=N/NC(=O)c2[nH]ncc2Br)c(O)c1 | 49 | n | 35 | 7.9µM | u | x
Cc1ccc(N=c2oc3cc(O)ccc3cc2C(N)=O)cc1 | 81 | n | 56 | n | n | n
O=C(CCCC(=O)N(c1ccc2c(c1)OCCO2)C(C(=O)NC1CCCCC1)c1ccc(Cl)cc1)Nc1ccccn1 (stereo not given) | 32.7 | n | 24.3 | n | n | n
Cc1cccc(-c2ccc(-c3cc(=O)oc4cc(C)cc(C)c34)cc2)c1 | n | n | n | x | x | x
O=C(c1cccc(S(=O)(=O)N2CCN(c3ccccc3)CC2)c1)N1CCN(c2ccccc2O)CC1 | x | x | x | x | n | n
Cc1cc(-c2ccccc2C(=O)O)on1 | n | n | n | n | n | n
CCOc1ccc(S(=O)(=O)Nc2ccc3c(c2)OCO3)cc1 | n | n | n | n | n | n
COC(=O)C1=C(C(=O)OC)[C@@H]2Nc3ccccc3[C@@]23C[C@@H](C(=O)OC)N(C(=O)NC2CCCCC2)C3=N1 | x | x | x | x | n | x
CCCCCCCCSc1nnc(-c2ccc(OC)cc2)o1 | n | n | n | n | n | n
COC(=O)c1ccc(COC(=O)CNC(=O)c2ccco2)cc1 | n | n | n | n | n | n
